# Test results from PubChem BioAssay (NCATS).
# Records with an inconclusive call do not appear. Values without a mark were called inactive. Calls of active or inactive are those of the source.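 How the source made its calls: active means dose-dependent loss of cell ATP signal giving a full or clear fitted curve, ranked by lower potency value; inconclusive means weak partial curve or response only at the top dose; inactive means no loss of viability signal.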
# Experiment: Cell Viability - Jurkat (AID 426);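 further: cells exposed to compound for 40 hours at 37 °C before ATP read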
# Conditions: qHTS
# Source text: NIH Chemical Genomics Center [NCGC]
# NIH Molecular Libraries Screening Centers Network [MLSCN]
# National Institutes of Environmental Health Sciences [NIEHS]
# National Toxicology Program [NTP]
# We have developed a 1536-well cell-based assay for quantitative high throughput screening (qHTS) against a number of cell lines to determine in vitro cytotoxicity of small molecules. This particular assay uses the Jurkat cell line (Clone E6-1) which is derived from the human T cell leukemia.
# NCGC Assay Protocol Summary:
# The CellTiter-Glo luminescent cell viability assay (Promega) is a homogeneous method to measure the number of viable cells in culture. The end point readout of this assay is based on quantitation of intracellular ATP, an indicator of metabolic activity, using the luciferase reaction. Luciferase catalyzes the oxidation of beetle Luciferin to oxyluciferin and light in the presence of ATP. The luminescent signal is proportional to amount of ATP present.
# Using the CellTiter-Glo luminescent cell viability assay, the amount of cellular ATP was measured in the Jurkat cell line with complete culture medium following compound treatment for 40 hours. The assay was performed in opaque white Kalypsys 1536-well plates. In the screen, tamoxifen and doxorubicin were used as positive controls. Library compounds were measured for their ability to cause acute toxicity in the cell line, as reflected by a decrease in intracellular ATP levels, in a concentration-dependent manner. […] AC50 values were determined from concentration-response data modeled with the standard Hill equation.
# qHTS protocol for CellTiter Glo Jurkat cellular assay
# [Step] [Parameter] [Value] [Description]
# 1. Reagent; 5 uL; 5000 Jurkat cells/well
# 3. Controls; 23 nL; Tamoxifen 0.34 uM to 100 uM & Doxorubicin 0.02 nM to 100 uM
# 4. Time; 40 hr; 37 °C incubation
# 5. Reagent; 5 uL; CellTiter Glo reagent
# 6. Time; 20 min; Room Temperature
# 7. Detection; Luminescence; Viewlux plate reader
# Keywords: cell viability, cytotoxicity, Jurkat cell line, luminescence, NTPHTS, NTPHTS_NCGC, NIEHS, EPA, DSSTox, MLSMR, MLSCN, NIH Roadmap, qHTS, NCGC
# Potency means the concentration at half of the fitted maximal effect.
row,SMILES,Potency
1,Cc1cc(-c2cc(C)c(N)c(C)c2)cc(C)c1N,> 92 µM
2,c1ccc(P(c2ccccc2)c2ccccc2)cc1,> 92 µM
3,Cc1cccc(C)c1N,> 92 µM
4,ClCc1ccccn1,> 92 µM
5,O=Cc1ccc(Cl)cc1Cl,> 92 µM
6,CCOC(=O)CC(SP(=O)(OC)OC)C(=O)OCC (stereo not given),> 92 µM
7,O=S(=O)(Cl)c1ccccc1,> 92 µM
8,CN(C)C(=O)Nc1cccc(C(F)(F)F)c1,> 92 µM
9,CC(C#N)CCC#N (stereo not given),> 92 µM
10,CC[N+](=O)[O-],> 92 µM
11,Nc1cccc2ccccc12,33 µM (active)
12,C1CC2OC2CC1C1CO1 (stereo not given),> 92 µM
13,CC(C)C#N,> 92 µM
14,CCOP(=S)(OCC)SCCSCC,> 92 µM
15,C/C=C/CC#N,> 92 µM
16,c1ccc(Nc2ccc(Nc3ccccc3)cc2)cc1,> 92 µM
17,OCC(Cl)CCl (stereo not given),> 92 µM
18,[O-][Cl+2]([O-])O,> 92 µM
19,CN(C)C(=O)Nc1ccc(Cl)cc1,> 92 µM
20,Cc1ccc(N)c(C)c1,> 92 µM

row,SMILES,Potency
1,ClCC(Cl)CCl,> 92 µM
2,CC(Cl)(Cl)Cl,> 92 µM
3,ClCCBr,> 92 µM
4,CCCCCCCCCCCCCl,> 92 µM
5,O=Cc1ccc2c(c1)OCO2,> 92 µM
6,N#CCCCCC#N,> 92 µM
7,CC(C)OS(C)(=O)=O,> 92 µM
8,Oc1ccc(Cl)c(Cl)c1Cl,> 92 µM
9,CCCN(CCC)c1c([N+](=O)[O-])cc(C(F)(F)F)cc1[N+](=O)[O-],> 92 µM
10,CCOC(=O)CBr,> 92 µM
11,ClCC(Cl)Cl,> 92 µM
12,CCOP(=S)(OCC)Oc1nc(Cl)c(Cl)cc1Cl,> 92 µM
13,C[N+](=O)[O-],> 92 µM
14,Cc1ccc([N+](=O)[O-])cc1,> 92 µM
15,ClC(Cl)c1ccccc1,> 92 µM
16,C=CC#N,> 92 µM
17,ClCC(Br)CBr (stereo not given),> 92 µM
18,CC(Cl)CCl (stereo not given),> 92 µM
19,CCCCOC(C)=O,> 92 µM
20,ClC(Cl)(Cl)C(Cl)(Cl)Cl,> 92 µM
